An excerpt weighted towards active compounds, which were near 3% of everything screened.
Glyco luc inh: blocks N-linked glycosylation in D54 reporter cells. D54 ERlucT glycosylation luciferase reporter, 24 h; percent of 100 nM tunicamycin response. reporter increase, % at 12.5 µM. 360,000 tested, 0.23% active. AID 588692;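 active = mean luciferase reporter signal, scaled so untreated is 0 and the glycosylation-blocking control 100, at or above a set limit in every replicate; inconclusive = mean reaches the limit but not every replicate does; inactive = mean below the limit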;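 also: luciferase carries N-glycosylation sites so blocking glycosylation raises the light; 0% = median of neutral control wells and 100% = median of 100 nM tunicamycin wells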
esBAF inh: SWI/SNF esBAF complex inhibition | mouse ES cells, Bmi1-luciferase knock-in reporter, 24 h; 100% = twice the neutral-well signal | reporter increase, % at 12.5 µM | 350,000 tested, 2% active | AID 602393; in the data active = activation above about 40%; inconclusive = no clear call, values can overlap the other calls;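 also: 0% = median of the plate's neutral control wells and 100% = double that signal; a rise in the Bmi1 reporter signal indicates esBAF inhibition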
Vif imaging: HIV Vif inhibition. inhibition, % at 7.49 µM. 340,000 tested, 0.35% active. HEK293T cells, Vif self-association by quenched fluorescence, imaging, 24 h; in the data active = inhibition above about 50%, passing the limit was not always enough; inconclusive = no clear call, values can overlap the other calls; inactive = below about 31%
PfHsp90 yeast 2: growth inhibition of yeast expressing Plasmodium Hsp90. S. cerevisiae expressing PfHsp90, BacTiter-Glo ATP, 48 h; yeast lacking PDR1 and PDR3 efflux regulators. inhibition, % at 9.4 µM. 310,000 tested, 0.32% active. AID 504621;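 active = every replicate shows inhibition above about 80%, whatever the replicate mean, limit read from the data; inconclusive = mean inhibition reaches the set limit but some replicate falls short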;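 also: 0% = DMSO neutral controls and 100% = 20 µM radicicol positive controls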
Wnt act: activates Wnt/beta-catenin signaling in a reporter cell assay. activation, % at 9.35 µM. activator, plate reader. 300,000 tested, 1.2% active; in the data active = activation above about 30%, passing the limit was not always enough; inconclusive = no clear call, values can overlap the other calls;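 also: 0% = neutral control wells and 100% = positive control wells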
MITF TRPM1 HTS: increases MITF-driven TRPM1 promoter luciferase signal; AID 588334; activation, % at 12.5 µM; SK-MEL-5 TRPM1-promoter luciferase, 24 h; % of positive control, neutral wells = 0; 300,000 tested, 0.75% active;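 active = mean activation of at least 80% with every replicate also reaching 80%; inconclusive = mean reaches 80% but some replicate falls short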;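 also: 0% = neutral control wells and 100% = parthenolide positive control wells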
Ring1 derepress: esBAF inhibition confirmed by Ring1 de-repression; mouse ESC E14, Ring1 mRNA RT-qPCR fold change; shares compounds with esBAF inh; fold change at 33 µM; 550 tested, under 10 active;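 active = Ring1 gene expression raised more than 2-fold over untreated cells in both replicates at either tested dose; inconclusive = only one replicate above 2-fold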;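 also: Ring1 transcript normalised to actin housekeeping signal by TaqMan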
Fgf4 repress: esBAF inhibition confirmed by Fgf4 repression; shares compounds with esBAF inh; mouse ESC E14, Fgf4 mRNA qPCR fold change; active compounds read low; Fgf4 expression fold change at 33 µM; 550 tested, 4% active; AID 743177;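 active = Fgf4 expression under 0.8 fold of control in both repeat measurements at one or both tested doses; inconclusive = under 0.8 fold in just a single repeat measurement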;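 also: Fgf4 transcript normalised to actin in duplex TaqMan qPCR; cells exposed to compound for 24 h before lysis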
Bmi1 derepress: esBAF inhibition confirmed by Bmi1 de-repression; shares compounds with esBAF inh; 550 tested, under 10 active; mouse ESE14 ES cells, Bmi1 mRNA qPCR fold; active compounds read high; fold change at 33 µM;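 active = Bmi1 expression fold change above 6 at either tested concentration, seen in replicate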;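 also: higher fold means more Bmi1 de-repression and stronger esBAF inhibition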
A549 tox SP: A549 cell cytotoxicity. shares compounds with esBAF inh. plate reader. cell viability change % (negative = cytotoxic), % at 25 µM, hits read low. 550 tested, under 10 active. AID 743188; call rule not given here
HepG2 tox SP: kills or reduces viability of HepG2 cells; shares compounds with esBAF inh; HepG2 cytotoxicity, plate reader; active compounds read low; activity change, negative = inhibition, % at 25 µM; 550 tested, 4% active; AID 743189; in the data active = activity change below about -50%
HEK293 cytotox SP: cytotoxicity in HEK293 cells; shares compounds with esBAF inh; plate reader; activity change, negative = inhibition, % at 25 µM, hits read low; 550 tested, 3% active; AID 743190; in the data active = activity change below about -38%, passing the limit was not always enough
* = called active by the depositor; ? = inconclusive; / = not tested or not shown.

SMILES | Glyco luc inh | esBAF inh | Vif imaging | PfHsp90 yeast 2 | Wnt act | MITF TRPM1 HTS | Ring1 derepress | Fgf4 repress | Bmi1 derepress | A549 tox SP | HepG2 tox SP | HEK293 cytotox SP
CN(C)S(=O)(=O)c1ccc(C(=O)Nc2ccc3c(c2)CCC3)cc1 | -1.9 | 74.7* | -4.3 | 8.6 | 21.9 | 46.8 | 1.03 | 0.937 | 1.71 | -1.9 | -43.1 | -13.7
Cc1nc(NCc2ccco2)c2c(C)c(C)sc2n1 | 2.1 | -4.5 | -4.8 | -1.6 | / | -54.6 | / | / | / | / | / | /
COc1ccc(-n2nc(C(=O)NCC(=O)N3CCN(c4ccccc4F)CC3)c3ccccc3c2=O)cc1 | -8.2 | 39.7 | 3.2 | -17.3 | 14.8 | ? | 1.17 | ? | 1.6 | -6.4 | -65.7* | -10.1
CCNC(=O)O/N=C(\C)c1sc(-c2ccccc2)nc1C | 0.4 | 62.6* | 3.5 | 0.6 | 8.8 | / | 0.965 | 0.804 | 1.7 | -7.5 | -17.1 | -17.8
CCn1cc(C(=O)OCC(=O)c2cc(C)n(-c3ccccc3F)c2C)c(=O)c2ccc(C)nc21 | -0.1 | 5.2 | -8.3 | -3.3 | / | -0.4 | / | / | / | / | / | /
CCOc1ccc(CNc2ccc3c(c2)ncn3C)cc1 | 5.0 | / | -2.1 | 8.1 | 24.7 | 36.6 | / | / | / | / | / | /
CCN(CC)S(=O)(=O)c1cccc(-c2cn3cc(C)ccc3n2)c1 | -3.3 | 64.8* | -17.6 | 3.1 | / | 68.5 | 1.1 | 0.774* | 2.01 | 0.2 | -48.9 | -15.1
CCOC(=O)C1CCN(c2nc(N)c3c(N)nc(SCC(=O)O)cc3c2C#N)CC1 | 1.8 | -4.0 | 2.4 | -18.7 | 8.2 | -9.7 | / | / | / | / | / | /
CC(C)Cc1ccc(-c2ccc3nccn3c2)cc1 | -3.8 | 66.5* | -11.3 | / | 14.8 | / | 1.17 | ? | 2.04 | -4.7 | -17.0 | 0.4
CN(Cc1ccccc1Cl)C(=O)C1CC(=O)N(c2ccc3c(c2)OCCO3)C1 (stereo unspecified) | -1.5 | 7.7 | 2.8 | -8.3 | 10.2 | 12.1 | / | / | / | / | / | /
O=C(CC(NC(=O)OCc1ccccc1)c1nn[nH]n1)OCc1ccccc1 (stereo unspecified) | 0.4 | 75.2* | / | / | 14.8 | / | 1.3 | 0.973 | 1.47 | -9.1 | -17.1 | -3.4
Cc1ccc(C2=N/C(=C\c3c(C)nn(-c4ccccc4)c3N3CCCC3)C(=O)O2)cc1 | 1.4 | -0.4 | -0.7 | -11.9 | -1.9 | 0.9 | / | / | / | / | / | /
CC(=O)c1ccc(OCc2cc(C(=O)N3CCN4CCCC4C3)no2)cc1 (stereo unspecified) | -0.2 | 3.5 | 11.2 | 14.0 | 1.1 | -3.9 | / | / | / | / | / | /
Cc1ccc(NC(=O)CCSc2ccccc2)c(C)c1 | 0.3 | / | -5.6 | / | / | 24.5 | / | / | / | / | / | /
CC(=O)Oc1ccc2cc(-c3ccccc3)c(=O)oc2c1 | 2.6 | 60.3* | -0.5 | -30.6 | 15.0 | 60.0 | 1.28 | 0.892 | 1.57 | -14.3 | -6.7 | 2.8
Cn1c2c(c(=O)n(C)c1=O)C(c1cc3c(cc1Br)OCO3)CC(=O)N2 (stereo unspecified) | 0.9 | -8.9 | 14.5 | 7.8 | -1.7 | 14.3 | / | / | / | / | / | /
CCc1ccccc1NC(=O)c1cc(-c2cccc(O)c2)on1 | -0.3 | 78.6* | / | -59.4 | 20.7 | / | 1.21 | ? | 1.2 | -16.5 | -10.8 | -18.3
COc1cccc(NC(=O)C(=O)NCCC2CCCCN2S(=O)(=O)c2ccccc2)c1 (stereo unspecified) | -3.6 | 78.9* | -10.7 | -0.7 | -2.8 | 110.4* | 0.987 | 0.941 | 1.81 | -8.8 | -33.1 | -15.4
COc1ccc2nc3ccccc3[n+]([O-])c2c1 | 18.2 | 72.1* | -3.0 | -5.4 | 4.0 | 26.1 | 1.38 | 1.3 | 2.53 | -6.2 | -13.7 | -11.0
Cc1cc(C)c2c(N)c(C(=O)Nc3ccccc3Br)sc2n1 | -0.8 | 60.6* | -13.8 | 7.9 | 12.5 | 73.2 | 1.29 | 0.938 | 1.87 | 6.9 | -14.1 | 7.5
CC(=O)c1cccc(Nc2nc(N3CCOCC3)nc(N3CCOCC3)n2)c1 | -0.8 | -3.1 | -0.4 | 3.4 | -0.3 | 18.5 | / | / | / | / | / | /
COc1cccc(CN2CC(C(=O)N3CCN(c4ccc(Cl)cc4)CC3)CCC2=O)c1 (stereo unspecified) | 2.1 | 0.1 | -11.6 | 19.9 | 1.4 | -5.4 | / | / | / | / | / | /
COc1cccc(N(C(=O)c2cccs2)c2nc3ccccc3s2)c1 | 0.3 | 59.0* | 7.0 | -9.3 | / | 65.2 | 1.38 | 0.972 | 2.88 | -1.4 | -10.4 | -13.3
Cc1cccc2cc(C(c3nnnn3CC3CCCO3)N3CCCc4ccccc43)c(=O)[nH]c12 (stereo unspecified) | 0.4 | 2.1 | -12.1 | / | -0.8 | / | / | / | / | / | / | /
O=C(NC1CCCC1)c1cc(-c2ccc(Cl)c(Cl)c2)on1 | -0.7 | 64.3* | 1.1 | -21.1 | 20.9 | 106.7* | 1.05 | 0.872 | 1.59 | 0.2 | -31.4 | 0.5
SMILES | Glyco luc inh | esBAF inh | Vif imaging | PfHsp90 yeast 2 | Wnt act | MITF TRPM1 HTS | Ring1 derepress | Fgf4 repress | Bmi1 derepress | A549 tox SP | HepG2 tox SP | HEK293 cytotox SP
CCN1C(=O)C(=CC=CN(C)c2ccccc2)SC1=S | -9.8 | 83.9* | 44.2 | / | 7.0 | / | 1.06 | 0.932 | 1.46 | -18.8 | -8.1 | -9.7
COc1ccc2c(CN(C)Cc3ccccc3)cc(=O)oc2c1 | -3.6 | 57.2* | / | / | 16.4 | / | 1.13 | 0.876 | 1.83 | -13.4 | -64.8* | -19.4
C#CCOCCOCCOCCNc1nc(N2CCN(C(=O)CCCCCCCCCCNC(=O)Cn3cc(C[C@@H](C)O)nn3)CC2)nc(N2CCN(C(=O)CCCCCCCCCCNC(=O)[C@H](CO)n3cc(CCCSC)nn3)CC2)n1 | 8.1 | -2.7 | -5.4 | -3.0 | -7.6 | -57.4 | / | / | / | / | / | /
Cc1cc2nc(N3CCN(C(=O)c4cccs4)CC3)sc2cc1C | -3.0 | 62.4* | -14.7 | / | 19.1 | 117.8* | 1.12 | ? | 1.36 | -7.9 | 24.5 | -10.5
C[C@H](CO)N1C[C@H](C)[C@H](CN(C)Cc2cccc(F)c2)Oc2ncc(C#CC(C)(C)O)cc2C1=O | / | -5.7 | / | / | / | / | / | / | / | / | / | /
CN(C)CCNc1ncnc2c1sc1nc(-c3ccccc3)c3c(c12)CCCC3 | -11.8 | -5.4 | 0.7 | 23.3 | 3.6 | -5.8 | / | / | / | / | / | /
Cc1nc2cc(OCc3cc(C(=O)NC(C)c4cnn(C)c4)no3)ccc2s1 (stereo unspecified) | -0.2 | / | / | 31.1 | 5.4 | 30.1 | / | / | / | / | / | /
CCn1c(C)cs/c1=N\S(=O)(=O)c1ccccc1 | 1.3 | -4.2 | -7.3 | 2.6 | -1.4 | -0.7 | / | / | / | / | / | /
O=C(NCCO)c1cccc(-c2cnc3c(Nc4cccc(OC(F)(F)C(F)F)c4)nccn23)c1 | 3.8 | 71.4* | -5.3 | / | 0.5 | / | 1.16 | ? | 2.35 | 10.0 | -19.8 | -2.3
COc1ccc(C2Nc3ccccc3C(=O)N2Cc2ccco2)cc1COc1ccc([N+](=O)[O-])cc1 (stereo unspecified) | -5.2 | / | -1.2 | -0.5 | / | 0.6 | / | / | / | / | / | /
CC(c1n[nH]c(=S)n1-c1ccc(F)cc1)N1CCCCC1 (stereo unspecified) | 0.8 | 1.1 | 19.5 | / | -0.9 | -8.5 | / | / | / | / | / | /
Nc1ccc2c(c1)C(=O)c1ccc(N)cc1-2 | 3.8 | 76.1* | 9.0 | -24.7 | -1.7 | 32.2 | 1.25 | 0.939 | 1.74 | -0.5 | -3.5 | 5.8

From PubChem
